Laboratory results taken from PubChem BioAssay AID1159580 (chemical genetic matrix, 2015).
Screen size: about 5,500 compounds; about 2,000 (36%) were called active. Not shown: some 18% with an inconclusive outcome. Rule as the data show it: active = normalized growth mostly below about 0.91 (no sharp cut-off); inconclusive = no clear call, values can overlap the other calls; inactive = mostly above about 0.92. The list shows a part of the results.

Test: chemical genetic growth profiling, strain panel (AID 1159580);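 also: tested at 20 µM; growth read once vehicle control cultures reached saturation at 30 °C; 1 = growth at the plate median or of vehicle wells; lower values mean less growth of the strain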
Settings: S. cerevisiae deletion strains, growth OD
[1] = locus YHR030C, strain SLT2, active compounds read low

Measured: normalized growth

Cc1cc(C)cc(N2C(=O)CC(Sc3ccccc3C(=O)O)C2=O)c1 (configuration not stated)
inactive: locus YAL013W, strain DEP1, active compounds read low 0.955 | locus YBR229C, strain ROT2, active compounds read low 0.987 | locus YDL101C, strain DUN1, active compounds read low 0.953 | locus YDR150W, strain NUM1, active compounds read low 0.945 | locus YEL061C, strain CIN8, active compounds read low 0.961 | locus YGR078C, strain PAC10, active compounds read low 1 | locus YHR087W, strain rtc3, active compounds read low 0.987 | locus YJR075W, strain HOC1, active compounds read low 1.01 | locus YLR058C, strain SHM2 (second series), active compounds read low 0.995 | locus YMR219W, strain ESC1, active compounds read low 0.996 | locus YMR263W, strain SAP30, active compounds read low 0.928 | locus YNL322C, strain KRE1, active compounds read low 1 | locus YPL055C, strain LGE1, active compounds read low 0.876
active: locus YDL134C, strain PPH21, active compounds read low 0.773 | [1] 0.668 | locus YJL187C, strain SWE1, active compounds read low 0.894 | locus YJR043C, strain POL32, active compounds read low 0.789 | locus YKL190W, strain CNB1, active compounds read low 0.771 | locus YLR039C, strain RIC1, active compounds read low 0.109 | locus YLR085C, strain ARP6, active compounds read low 0.619 | locus YLR262C, strain YPT6, active compounds read low 0.12 | locus YML094W, strain GIM5, active compounds read low 0.849 | locus YNL153C, strain GIM3, active compounds read low 0.876 | locus YNL298W, strain CLA4 (second series), active compounds read low 0.711 | locus YNR030W, strain Alg12, active compounds read low 0.078 | locus YOL006C, strain TOP1, active compounds read low 0.27 | locus YPL241C, strain CIN2, active compounds read low 0.0797 | locus YPR135W, strain CTF4, active compounds read low 0.222

CN(C)C(=N)N=C(N)N
inactive: locus YAL021C, strain ccr4, active compounds read low 1.01 | locus YAL026C, strain drs2, active compounds read low 1.02 | locus YAL030W, strain snc1, active compounds read low 0.997 | locus YBL061C, strain skt5, active compounds read low 1.03 | locus YBR009C, strain hhf1, active compounds read low 0.966 | locus YBR023C, strain chs3, active compounds read low 1.02 | locus YBR171W, strain sec66, active compounds read low 1.01 | locus YBR231C, strain swc5, active compounds read low 0.997 | locus YBR279W, strain paf1, active compounds read low 1.03 | locus YCL011C, strain gbp2, active compounds read low 1.01 | locus YCL016C, strain dcc1, active compounds read low 1.04 | locus YCL061C, strain MRC1, active compounds read low 0.995 | locus YCL069W, strain vba3, active compounds read low 1 | locus YCR088W, strain abp1, active compounds read low 1.01 | locus YDL005C, strain med2, active compounds read low 1.02 | locus YDL040C, strain nat1, active compounds read low 1 | locus YDR001C, strain nth1, active compounds read low 1 | locus YDR069C, strain doa4, active compounds read low 0.984 | locus YDR137W, strain rgp1, active compounds read low 1.05 | locus YDR159W, strain sac3, active compounds read low 0.893 | locus YDR195W, strain ref2 1.02 | locus YDR297W, strain sur2, active compounds read low 0.998 | locus YDR334W, strain swr1, active compounds read low 0.998 | locus YDR335W, strain msn5, active compounds read low 1.03 | locus YDR392W, strain spt3, active compounds read low 0.858 | locus YEL003W, strain gim4, active compounds read low 0.985 | locus YEL037C, strain rad23, active compounds read low 1.01 | locus YEL061C, strain CIN8 (second series), active compounds read low 1 | locus YER015W, strain faa2, active compounds read low 1.01 | locus YER016W, strain bim1, active compounds read low 1.02 | locus YER111C, strain swi4, active compounds read low 1.03 | locus YER155C, strain BEM2 (second series), active compounds read low 0.867 | locus YFR010W, strain ubp6, active compounds read low 0.978 | locus YGL167C, strain pmr1, active compounds read low 0.999 | locus YGL173C, strain kem1, active compounds read low 0.993 | locus YGL227W, strain vid30, active compounds read low 0.996 | locus YGL240W, strain doc1, active compounds read low 0.996 | locus YGL253W, strain hxk2, active compounds read low 1.04 | locus YHR013C, strain ard1, active compounds read low 1.01 | locus YHR027C, strain rpn1, active compounds read low 0.986 | [1] 1.02 | locus YHR079C, strain IRE1, active compounds read low 0.977 | locus YHR142W, strain chs7, active compounds read low 1.02 | locus YJL092W, strain hpr5, active compounds read low 0.997 | locus YJL095W, strain BCK1 (second series), active compounds read low 1.01 | locus YJL095W, strain BCK1, active compounds read low 0.987 | locus YJL115W, strain asf1, active compounds read low 1.01 | locus YJL129C, strain trk1, active compounds read low 1 | locus YJL154C, strain vps35, active compounds read low 1 | locus YJL164C, strain tpk1, active compounds read low 0.969 | locus YJL166W, strain qcr8, active compounds read low 0.982 | locus YJR066W, strain TOR1, active compounds read low 0.952 | locus YKL160W, strain elf1, active compounds read low 1.04 | locus YKR026C, strain gcn3, active compounds read low 1 | locus YKR091W, strain srl3, active compounds read low 0.998 | locus YLL001W, strain dnm1, active compounds read low 0.98 | locus YLL026W, active compounds read low 1 | locus YLL041C, strain sdh2, active compounds read low 0.998 | locus YLR027C, strain aat2, active compounds read low 0.991 | locus YLR113W, strain HOG1, active compounds read low 0.954 | locus YLR221C, strain rsa3, active compounds read low 0.963 | locus YLR258W, strain gsy2, active compounds read low 1.03 | locus YLR262C, strain YPT6 (second series), active compounds read low 0.987 | locus YLR320W, strain mms22, active compounds read low 0.93 | locus YLR342W, strain FKS1, active compounds read low 0.996 | locus YLR357W, strain rsc2, active compounds read low 1 | locus YLR370C, strain arc18, active compounds read low 1.01 | locus YLR384C, strain iki3, active compounds read low 0.99 | locus YML120C, strain ndi1, active compounds read low 0.992 | locus YMR058W, strain fet3, active compounds read low 1 | locus YMR125W, strain sto1, active compounds read low 1.01 | locus YMR129W, active compounds read low 0.992 | locus YMR205C, strain PFK2, active compounds read low 0.985 | locus YMR231W, strain pep5, active compounds read low 1 | locus YNL071W, strain lat1, active compounds read low 0.995 | locus YNL183C, strain NPR1, active compounds read low 0.923 | locus YNL209W, strain ssb2, active compounds read low 1.02 | locus YNL248C, strain rpa49, active compounds read low 1.02 | locus YNL322C, strain KRE1 (second series), active compounds read low 1.02 | locus YNR049C, strain mso1, active compounds read low 0.992 | locus YOR001W, strain rrp6, active compounds read low 0.948 | locus YOR070C, strain gyp1, active compounds read low 1.01 | locus YOR080W, strain dia2, active compounds read low 1 | locus YOR083W, strain WHI5, active compounds read low 0.975 | locus YOR106W, strain vam3, active compounds read low 1.02 | locus YOR231W, strain MKK1, active compounds read low 0.99 | locus YOR265W, strain rbl2, active compounds read low 1.01 | locus YOR270C, strain vph1, active compounds read low 0.929 | locus YOR290C, strain snf2, active compounds read low 1.05 | locus YPL051W, strain arl3, active compounds read low 1.05 | locus YPL078C, strain atp4, active compounds read low 1.05 | locus YPL106C, strain sse1, active compounds read low 1.09 | locus YPL240C, strain hsp82, active compounds read low 1 | locus YPL256C, strain CLN2, active compounds read low 0.961
